Screening data (PubChem)
These entries were drawn from the full list.
aSyn 5UTR act: Activators via SNCA 5'UTR binding, MLPCN; alpha-synuclein 5'UTR reporter, activators screen; 7.1% of 300,000 active; AID 1814; activity score, % (tested at 7.5 µM), hits read low; in the data active = activity score below about -60%
The depositor's hits bear a star.

SMILES	aSyn 5UTR act
Cc1ccc(N=Cc2nc(-c3ccco3)oc2O)cc1	-69*
COc1ccc2cnn(-c3ccc(OC(F)(F)Cl)cc3)c(=O)c2c1OC	-70*
NC(=O)c1ccsc1NC(=O)CCc1ccccc1	-153*
Cc1cccnc1Nc1nc(-c2ccc(O)cc2)cs1	-231*
O=C(COc1ccccc1)NC1CCCCCCC1	-67*
Cc1cc(N2CCN(Cc3cn(C)nc3-c3cccc(Cl)c3)CC2)cc(C)n1	72
CCc1ccc(C(=O)Nc2cc(C)ccc2F)s1	-143*
CCC(=O)Nc1nc(-c2ccccc2)ns1	-211*
O=C(Nc1ccc(F)c([N+](=O)[O-])c1)c1ccc2c(c1)OCCO2	-138*
Cc1cccc(CN2C(=O)N/C(=C/c3ccc(C)s3)C2=O)c1	-88*
CCCC1CCC(c2nc(-c3cccnc3)no2)CC1 (stereo not given)	-166*
COc1cc(OC)c(C(=O)O/N=C(\N)c2ccc(C)cc2)cc1OC	-66*
O=[n+]1cc(-c2cc3ccccc3o2)n([O-])c2c1CCCC2	-91*
N/C(Cc1cccs1)=N\OC(=O)COc1ccc(Br)cc1Cl	-163*
Cc1csc(NC(=O)Cc2ccc(Cl)cc2)n1	-81*
FC(F)(F)c1cc(-c2ccccn2)nc2cc(-c3ccccc3)nn12	-78*
N#C/C(C(=O)N1CCOCC1)=C1\Nc2ccccc2S1	-65*
CCOc1cc(/C=N/Nc2ccc(C(=O)O)cc2)ccc1OC(=O)c1ccccc1C	-91*
CC(C)Cc1ccc(C(C)C(N)=NCCc2ccccc2)cc1 (stereo not given)	-75*
O=C(Nc1ncccc1Cl)c1cc2ccccc2o1	-74*
O=C(Nc1cccc(O)c1)c1cc(-c2ccc3c(c2)OCO3)on1	69
Cc1nn(-c2ccccc2)c(Cl)c1/C=N/NC(=O)OC(C)(C)C	-131*
COC(=O)C1C(=O)c2c([nH]c(C(=O)OC3CCCCC3)c2C)CC1C (stereo not given)	-178*
O=[N+]([O-])c1cccc(NC(=S)N2CCc3ccccc3C2)c1	-120*
Nc1ccc(Oc2cccc(Oc3ccc(N)cc3)c2)cc1	87
SMILES	aSyn 5UTR act
COc1ccccc1-c1cc(C(=O)NC2CCCC2)no1	-98*
O=C(CSc1ccc(-c2cccs2)nn1)c1cccs1	-68*
CCOc1nc(NCc2ccco2)nc(Nc2ccccc2F)n1	-108*
c1cncc(-c2nc(-c3ccc4c(c3)OCO4)cs2)c1	-117*
NC(=O)c1c(NC(=O)c2cccnc2)sc2c1CCCC2	-221*
CC(=O)c1cccc(NC(=S)NC(=O)c2ccc(Br)cc2)c1	-143*
N/C(=N\OC(=O)c1ccc(Br)cc1)c1ccncc1	-110*
O=C(N/N=C/c1c[nH]c2ccccc12)c1cc(-c2ccc(-c3ccccc3)cc2)n[nH]1	-146*
Cc1nc(N)sc1-c1csc(Nc2ccc(Cl)cn2)n1	-142*
COc1ccc(C2C(=O)c3ccccc3C2=O)c(OC)c1	-265*
CCCCOC(=O)/C(=C/c1cn(C)c2ccccc12)NC(=O)c1ccc(OC)cc1	-100*
O=[N+]([O-])c1ccc(-c2cnc(SCc3ccccc3Cl)[nH]2)cc1	-89*
N#Cc1ccc(C(=O)Nc2nc3ccccc3[nH]2)cc1	-88*
CC(=O)c1ccc(NC(=O)c2ccc3snnc3c2)cc1	-119*
CN(C)c1ccc(C(=O)/C=C/c2ccco2)cc1	-226*
Cc1ccc(NC(=O)c2ccccc2F)nc1	-88*
COc1ccc(/C=N/NC(=O)c2cccnc2)cc1COc1ccc(NC(C)=O)cc1	-84*
CCCCOc1ccc(-c2cnc3ccccc3n2)cc1	101
COc1ccc(C2=NN(CN3C(=O)C(=O)c4ccccc43)C(c3ccc(OC)cc3)C2)cc1 (stereo not given)	-182*
CCc1ccc(NC(=S)Nc2ccc3cn[nH]c3c2)cc1	-196*
CC1CCc2c(sc3nc(CSc4n[nH]c(N)n4)[nH]c(=O)c23)C1 (stereo not given)	-92*
COc1cc(-c2noc(C)c2C#Cc2ccc(N)cc2)cc(OC)c1OC	88
COC(=O)C(Cc1ccc(O)cc1)N1Cc2ccccc2C1=O (stereo not given)	-144*
Cn1c(-c2cc3ccc(OC(=O)C(C)(C)C)cc3oc2=O)nc2ccccc21	-117*
N#C/C(=C(/O)c1cc2ccccc2o1)c1nc2ccccc2s1	-120*
SMILES	aSyn 5UTR act
O=C(N/N=C\c1c(O)ccc2ccccc12)c1ccc(O)cc1	75
Cc1cc(C)c2nc(NNC(=O)c3ccc(S(=O)(=O)N4CC(C)CC(C)C4)cc3)sc2c1 (stereo not given)	72
COc1ccc(C(=O)COC(=O)c2cccc(-n3cnnn3)c2)c(OC)c1	-104*
Cc1ccc(C(=O)O/N=C(\N)Cc2ccc([N+](=O)[O-])cc2)c(Cl)c1	-73*
C=CCOc1ccc2c(OC)c3ccoc3nc2c1OC	-81*
COc1cccc(/C=N/NC(=O)N/N=C/c2cccc(OC)c2O)c1O	53
N#C/C(=C\c1ccccn1)c1nc2ccccc2s1	-74*
CCOc1ccc(C(=O)OCC(=O)c2c(N)n(C)c(=O)n(C)c2=O)cc1OCC	-118*
Cc1ccccc1/C=N/Nc1nc2ccccc2[nH]1	-115*
Cc1scc(C(=O)N/N=C/c2ccc([N+](=O)[O-])o2)c1C	85
CC(C)c1ccc(/C=C2\SC(=O)N(CC(=O)NC3CCS(=O)(=O)C3)C2=O)cc1 (stereo not given)	-90*
Cn1c(SCC(=O)c2ccccc2)nnc1-c1cnccn1	-67*
Cc1ccc(Nc2nc(N)nc(CSC(=S)N3CCOCC3)n2)c(C)c1	-93*
Oc1ccccc1CNc1ccc2c(c1)OCCO2	-72*
COc1ccc(/C=C/C(=O)c2ccc(OC)cc2OC)cc1	-114*
Cc1ccc(-c2nnc(SCC(=O)N3CCCC3)o2)cc1	-104*
O=C(NC1CCCC1)c1cc2cc(Br)ccc2o1	-139*
CN1Cc2cc(C(=O)c3cc(Cl)cc(CSc4ncccn4)c3O)cnc2NC1=O	79
COc1cc(CNc2ccc3c(c2)CCC3)cc(OC)c1O	-226*
N#C/C(=C\c1ccc(N2CCOCC2)o1)C(=O)Nc1ccc(O)cc1	-101*
O=C(NCC1CCCCC1)c1cc2ccccc2cc1O	-109*
c1ccc2nc3c(nc2c1)OCC1CCCCN31 (stereo not given)	-91*
Cc1cc(SCC(=O)N/N=C/c2ccc(O)cc2O)nc2ccccc12	58
Cc1cccc(OCc2nc(-c3nonc3N)no2)c1C	-144*
Cc1ccoc1C(=O)Nc1ccc(CC(=O)O)cc1	84
SMILES	aSyn 5UTR act
Oc1cccc(/C=N/c2c(-c3ccco3)nc3ccccn23)c1	-72*
Cc1cc2sc3nc(=O)n(-c4ccccc4)c(=O)n3c2cc1C	-160*
Cc1ccc(COC(=O)c2cc([N+](=O)[O-])ccc2N2CCOCC2)cc1	68
CC(=O)Nc1ccc(-c2csc(NCc3ccccc3)n2)cc1	-75*
COc1ccc2oc(=O)c(-c3nc4ccccc4o3)cc2c1	-184*
O=C(COc1ccc2ccccc2c1Br)N1CCCC1	-90*
CC(C)(C)C(=O)OCc1nc(-c2ccc(Cl)cc2)cs1	-133*
CC(=O)c1c(C)nc(-c2ccc(Cl)cc2)nc1N=CN(C)C	-128*
Cc1ccc(OCC(=O)c2c[nH]c3ccccc23)c([N+](=O)[O-])n1	-67*
N/C(=N\OC(=O)COc1ccc(Cl)cc1Cl)c1cccnc1	-146*
CCCCNC(=S)N/N=C/c1cccc(OCC)c1O	-73*
Cc1ccc(/C=N/Nc2nc3ccccc3[nH]2)s1	-312*
COc1ccccc1N1CCN(/N=C/c2cc(Br)ccc2F)CC1	-93*
Cc1ccc(NC(=S)Nc2cc(C)on2)cc1	-71*
